Out of some 360,000 compounds screened, about 11,000 (3.1%) were called active. No stated cut-off is given here; in the data, active means activity change below about -30%; inactive means the rest. This excerpt belongs to a sample that is enriched for actives.
Target: D(1A) dopamine receptor (Homo sapiens) (UniProt P21728)
Test: Antagonist of Human D 1 Dopamine Receptor: qHTS
Conditions: HEK293 TREx D1 cells, calcium flux, dopamine EC80; at 10 µM; stronger effect = lower value
Method in brief: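 Kinetic fluorescence of a calcium dye serves as the read-out. D1-expressing Hek293 Trex cells, induced overnight at 30 C, are exposed to compound for 180 s before an EC80 dopamine addition, then read 180 s further.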
On the % scale 0 is the no-effect control and ±100 the full control effect.

Sequence of D(1A) dopamine receptor (Homo sapiens) (P21728 whole entry, looked up): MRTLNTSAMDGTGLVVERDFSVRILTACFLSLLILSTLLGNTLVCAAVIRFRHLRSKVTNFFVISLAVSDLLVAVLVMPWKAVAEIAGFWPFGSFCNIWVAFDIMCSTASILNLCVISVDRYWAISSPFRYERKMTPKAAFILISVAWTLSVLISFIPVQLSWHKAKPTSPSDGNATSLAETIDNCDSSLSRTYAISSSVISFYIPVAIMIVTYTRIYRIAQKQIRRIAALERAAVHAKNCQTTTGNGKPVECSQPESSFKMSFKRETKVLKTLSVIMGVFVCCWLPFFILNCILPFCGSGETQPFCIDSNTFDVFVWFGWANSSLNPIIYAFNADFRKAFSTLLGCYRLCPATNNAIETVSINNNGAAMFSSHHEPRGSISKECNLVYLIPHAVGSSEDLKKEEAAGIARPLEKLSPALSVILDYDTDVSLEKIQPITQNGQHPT

Activity change, negative = inhibition, inactive:
CCCCNC(=O)CSc1nc2cc3c(cc2c(=O)n1CCCCCC(=O)NCc1ccc2c(c1)OCO2)OCO3 -9.04%, CN(C)CCCN1C(=O)CSC1c1ccc([N+](=O)[O-])cc1 (stereo not drawn) 26.5%, Cn1c(CN2CCOCC2)nc2cc(NC(=O)c3ccc(Cl)cc3)ccc21 -2.81%, CC(=O)c1ccc(NC(=O)C2CCN(S(=O)(=O)c3c(C)noc3/C=C/c3ccc(C)cc3)CC2)cc1 0.387%, CCCOc1ccc(NC(=O)CC2C(=O)N(c3ccccc3)C(=O)N2Cc2ccco2)cc1 (stereo not drawn) -3.01%, Cc1ccccc1C(=O)Nc1nnc(S(=O)(=O)N(C)c2ccc(Cl)cc2)s1 -3.48%, CCOC(=O)N1CCN(CC(=O)Nc2ccc(F)cc2)CC1 4.05%, N#CN1CCC(NC(=O)c2ccc(F)cc2)CC1 -14.9%, CC1CCN(C(=S)c2cccc([N+](=O)[O-])c2)CC1 -12.4%, CCOc1ccc(-c2noc(CCC(=O)NC3CCCC3)n2)cc1OC 5.22%, Cc1ccc(S(=O)(=O)N2CCN(C)CC2)cc1 0.986%, Cc1ccc2nc(CN3CCN(S(=O)(=O)c4ccc(C)c(C)c4)CC3)oc2c1 -3.02%, CCCN1CN=C(NS(=O)(=O)c2ccc(NC(C)=O)cc2)NC1 -3.05%, COc1ccc(C(=O)NC2CC2)cc1OC1CCN(Cc2cnn(C)c2)CC1 -6.25%, Cc1c(Cl)cccc1NC(=O)C1CCCN(C(=O)c2cnn(-c3ccccc3)c2-n2cccc2)C1 (stereo not drawn) 7.6%, O=C(CNC(=O)c1ccccc1)OC(C(=O)Nc1cc([N+](=O)[O-])ccc1F)c1ccccc1 (stereo not drawn) 4.21%, COc1cc2c(=O)c(S(=O)(=O)c3ccc(C(C)C)cc3)cn(Cc3ccccc3C)c2cc1OC 22.6%, Cc1cc(OCC(=O)NC2CCN(C)CC2)ccc1[N+](=O)[O-] -13%, O=C(Nc1ccc(S(=O)(=O)N2CCCCC2)cc1)C1CCN(C(=O)c2ccc(F)cc2)CC1 -10.9%, N#Cc1ccc(C(c2nnnn2CCc2ccccc2)N2CCCCCC2)cc1 (stereo not drawn) 10.7%, Cc1ccc(CN(C(=O)COc2ccc(Cl)cc2C)C2CCS(=O)(=O)C2)o1 (stereo not drawn) -2.94%, CCC(NC(=O)c1cc(COc2ccc(F)c(F)c2)on1)c1ccncc1 (stereo not drawn) -27.1%, COc1cc(OC)c(OC)cc1/C=C/c1nc2ccccc2c(=O)n1-c1ccc(Br)c(C)c1 0.553%, COc1ccc(CCNC(=O)C(=O)NCc2ccccc2C)cc1OC 3.05%, Cc1c(Cl)cccc1NC(=O)N1CCN(C(=O)c2nsc3ccccc23)CC1 -9.22%, CCOc1ccc(CCNC(=O)CN(c2ccc(C)cc2)S(=O)(=O)N(C)C)cc1OCC 6.83%, CN(C)c1ccc(C=NCCc2ccc(S(N)(=O)=O)cc2)cc1 0.508%, COc1ccc(-n2c(=O)c3c(c4cc(OC)ccc4n3C)n(Cc3cccc(C)c3)c2=O)cc1 4.47%, CCn1cc(CN2CCC(C(=O)Nc3cccc(-c4cccc(Cl)c4)c3)CC2)c(C)n1 -1.32%, CCC(=O)N1CCN(c2ccccc2NC(=O)COc2cccc(C)c2C)CC1 3.4%, CC(=O)Nc1cccc(NC(=O)CSc2nccn2Cc2ccc3c(c2)OCO3)c1 1.91%, CCN(Cc1ccccc1)S(=O)(=O)c1ccc2c(c1)CCCN2C(C)=O -20%, COc1ccc(OCC(O)CN(C)C(=O)C(C)Oc2ccccc2)cc1 (stereo not drawn) -13.9%, O=C(CCl)Nc1cccc(CP(=O)(c2ccccc2)c2ccccc2)c1 11.8%, COc1cccc2[nH]c(C(=O)NCCc3ccccc3)cc12 -6.46%, CCOc1ccc(N(CC(=O)NC2CCCCCC2)S(=O)(=O)c2c(C)[nH]c(=O)[nH]c2=O)cc1 7.77%

Activity change, negative = inhibition, active:
O=C(CN1C(=O)COc2ccccc21)NCCN1CCc2ccccc2C1 -39.4%, c1ccc(-n2ncc3c2ncn2c(C4CCCCC4)nnc32)cc1 -30.2%, C#CCOCCOCCOCCNc1nc(N2CCN(C(=O)[C@H](CCC(=O)O)n3cc(C(N)CO)nn3)CC2)nc(N2CCN(C(=O)[C@H](Cc3ccc(O)cc3)n3cc(C(N)[C@H](C)CC)nn3)CC2)n1 (stereo partly drawn) -34.5%, CC(=O)N[C@@H](C)C(=O)N1CCC(n2nccc2NC(=O)CCCc2ccccc2)CC1 -35.7%, COc1ccc(-c2c(C)c3ccc(O)c(CN4CCN(C)CC4)c3oc2=O)cc1OC -44.5%, CCN(CC)S(=O)(=O)c1ccc(N2CCCC2)c(NS(=O)(=O)c2cccs2)c1 -40.2%, CCC(=O)OCc1c(C(F)(F)F)nn(C)c1Oc1cccc(C(F)(F)F)c1 -39.6%
